From PubChem BioAssay (EPA / NIEHS)
Active and inactive are the calls of the source. Rule for the calls: active = hit-call score of the fitted dose curve at least 0.9, where 1 is the maximum; inactive = score below 0.9.

Legend:
[1] = ATG_CRE_CIS: Attagene CIS-FACTORIAL HepG2 Assay for human cAMP Responsive Element (CRE) binding protein 3 (AID 2282926); conditions: HepG2 CRE cis-reporter, Attagene multiplexed mRNA; actives raise or lower the signal
How it was run: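 Endogenous CRE-binding activity in HepG2 is reported through a cis-regulated transfected reporter. Following a day of exposure, mRNA levels are determined by reverse transcription PCR and fluorescent fragment analysis; fits run in both directions versus DMSO.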

[2] = molecular target: CCAAT/enhancer-binding protein beta (Homo sapiens) (UniProt P17676); test: ATG_C_EBP_CIS: Attagene CIS-FACTORIAL HepG2 Assay for human CCAAT/Enhancer Binding Protein (C/EBP) beta (AID 2282927); conditions: HepG2 Attagene cis-factorial transcription factor reporter; actives raise or lower the signal
How it was run: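 Transiently transfected HepG2 (MRTU library, endogenous TF-driven promoters); 24 h dosing; total RNA → oligo(dT) RT → PCR → 6-FAM primer extension → HpaI digest → CE; fit bidirectionally vs DMSO.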

[3] = ATG_CMV_CIS: Attagene CIS-FACTORIAL HepG2 Assay for human CMV (Internal Marker) (AID 2282928); conditions: HepG2 CMV promoter reporter, transcription factor profiling; actives raise or lower the signal;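 note: endpoint acts as a background internal control marker rather than a target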
How it was run: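 Endogenous transcription factor activity read in HepG2 via transfected cis-promoter reporter units. After 24 h dosing, reporter mRNA measured by RT-PCR/capillary electrophoresis; gain or loss of signal fit relative to DMSO.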

[4] = ATG_DR4_LXR_CIS: Attagene CIS-FACTORIAL HepG2 Assay for human Liver X Receptor (LXR), DR4 submotif (AID 2282929); conditions: HepG2 Attagene DR4 cis-reporter, mRNA transcription; actives raise or lower the signal
How it was run: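 HepG2, transient MRTU transfection, cis-element (DR4) promoter; 24 h compound exposure; total RNA → oligo(dT) RT → PCR → 6-FAM primer extension → HpaI cut → CE. Gain/loss vs DMSO, bidirectional fit.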

[5] = molecular target: Aryl hydrocarbon receptor (Homo sapiens) (UniProt P35869); test: ATG_Ahr_CIS: Attagene CIS-FACTORIAL HepG2 Assay for human Aryl Hydrocarbon Receptor (Ahr) (AID 2282930); conditions: HepG2 AhR cis-factorial reporter transcription; actives raise or lower the signal
How it was run: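 Read-out: reporter mRNA quantified by RT-PCR with fluorescent primer extension and capillary electrophoresis. Human HepG2 liver cells carried transfected cis-promoter reporter units and were exposed to chemical for 24 h; gain or loss fitted relative to DMSO.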

[6] = ATG_AP_1_CIS: Attagene CIS-FACTORIAL HepG2 Assay for human Activator Protein 1 (AP-1) (AID 2282931); conditions: HepG2 Attagene cis-factorial AP-1 reporter mRNA; actives raise or lower the signal
How it was run: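 Transient MRTU transfection of HepG2 → 24 h chemical treatment → RNA isolation, RT-PCR, 6-FAM labelling, HpaI digest → capillary electrophoresis. Fit: bidirectional, DMSO negative control.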

[7] = ATG_AP_2_CIS: Attagene CIS-FACTORIAL HepG2 Assay for human Activator Protein 2 (AP-2) (AID 2282932); conditions: HepG2 AP-2 cis-reporter, Attagene transcription factor profiling; actives raise or lower the signal
How it was run: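 Multiplexed mRNA reporter assay in HepG2: cis-regulated units report endogenous factor activity after 24 h treatment. Fluorescence from capillary electrophoresis of RT-PCR products gives the signal, with DMSO as baseline.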

[8] = ATG_BRE_CIS: Attagene CIS-FACTORIAL HepG2 Assay for human Bone Morphogenetic Protein (BMP) Response Element (BRE) (AID 2282933); conditions: HepG2 BMP response element reporter, Attagene transcription factor profiling; actives raise or lower the signal
How it was run: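 HepG2 cells transiently transfected with multiplexed cis-element reporter units were dosed with chemical for 24 h. Reporter mRNA was measured by RT-PCR with fluorescent labelling, HpaI digestion and capillary electrophoresis; bidirectional fitting relative to DMSO.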

[9] = molecular target: Retinoic acid receptor alpha (Homo sapiens) (UniProt P10276); test: ATG_DR5_RAR_CIS: Attagene CIS-FACTORIAL HepG2 Assay for human Retinoic Acid Receptor Alpha (RARE), DR5 submotif (AID 2282934); conditions: HepG2 Attagene cis-factorial RARE DR5 reporter, mRNA; actives raise or lower the signal
How it was run: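 Read-out: DR5-driven reporter transcript measured by RT-PCR, 6-FAM primer extension, HpaI digest and capillary electrophoresis. Human HepG2 liver cells carry transiently transfected cis-element reporter constructs; dosing lasts 24 h. Gain or loss of signal fitted against DMSO baseline.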

[10] = molecular target: Transcription factor E2F1 (Homo sapiens) (UniProt Q01094); test: ATG_E2F_CIS: Attagene CIS-FACTORIAL HepG2 Assay for human E2F Transcription Factor 1 (AID 2282935); conditions: HepG2 Attagene cis-reporter, E2F reporter RNA transcripts; actives raise or lower the signal
How it was run: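 Measures reporter transcript levels via RT-PCR with capillary electrophoresis detection in HepG2 cells harboring cis-regulated reporter units; 24 h post-dose; bidirectional curve fitting with DMSO as baseline.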

[11] = ATG_E_Box_CIS: Attagene CIS-FACTORIAL HepG2 Assay for human Enhancer Box (E-box) (AID 2282936); conditions: HepG2 E-box cis-reporter transcription, actives raise or lower the signal
How it was run: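 First, HepG2 cells receive multiple cis-regulated reporter constructs by transient transfection. Next, chemicals are applied for 24 h. Finally, reporter mRNA is quantified via RT-PCR and capillary electrophoresis, with DMSO as baseline.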

[12] = ATG_M_61_CIS: Attagene CIS-FACTORIAL HepG2 Assay for M61 Transcription Factor (Internal Marker) (AID 2282937); conditions: HepG2 Attagene CIS-FACTORIAL M61 internal marker reporter; actives raise or lower the signal
How it was run: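 Human liver HepG2, transient MRTU transfection (cis promoter elements), 24 h compound. Total RNA → oligo(dT) RT → PCR → FAM label → HpaI → CE. Internal background marker; bidirectional fitting, DMSO = baseline.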

[13] = ATG_M_19_CIS: Attagene CIS-FACTORIAL HepG2 Assay for M19 Transcription Factor (Internal Marker) (AID 2282939); conditions: HepG2 Attagene CIS-FACTORIAL M19 internal marker reporter; actives raise or lower the signal
How it was run: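 HepG2 cells transiently transfected with cis-regulated multiple reporter transcription units were dosed for 24 h; reporter mRNA was quantified by RT-PCR, 6-FAM primer-extension labelling, HpaI digestion and capillary electrophoresis, with bidirectional fitting against DMSO baseline.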

[14] = ATG_Ets_CIS: Attagene CIS-FACTORIAL HepG2 Assay for human Erythroblast Transformation Specific (ETS) (AID 2282941); conditions: HepG2 ETS cis-reporter transcription, actives raise or lower the signal
How it was run: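 Steps: transfect HepG2 with multiple reporter units; treat compound 24 h; isolate RNA, DNase-treat, reverse-transcribe; PCR-amplify, label with 6-FAM, digest with HpaI; separate by capillary electrophoresis. Activity fitted both directions versus DMSO.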

[15] = molecular target: Hepatocyte nuclear factor 3-beta (Homo sapiens) (UniProt Q9Y261); test: ATG_FoxA2_CIS: Attagene CIS-FACTORIAL HepG2 Assay for human Forkhead box A2 (FOXA2) (AID 2282942); conditions: HepG2 cis-reporter transcription factor activity, 24 h; actives raise or lower the signal
How it was run: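 Transient MRTU transfection of HepG2 liver cells; 24 h treatment; total RNA → oligo(dT) RT → PCR → FAM primer extension → HpaI cut → CE. Bidirectional fit vs DMSO.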

[16] = ATG_FoxO_CIS: Attagene CIS-FACTORIAL HepG2 Assay for human Forkhead box O (FoxO) (AID 2282943); conditions: HepG2 Attagene cis-reporter, FoxO element, mRNA; actives raise or lower the signal
How it was run: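 Read-out: fluorescence of 6-FAM-labelled reporter cDNA fragments resolved by capillary electrophoresis. Transiently transfected HepG2 cells were dosed for 24 h; activity fitted in both directions relative to DMSO controls.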

[17] = ATG_GATA_CIS: Attagene CIS-FACTORIAL HepG2 Assay for human GATA Binding Protein (AID 2282944); conditions: HepG2 GATA cis-element reporter, Attagene multiplex mRNA; actives raise or lower the signal
How it was run: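 HepG2 cells transiently transfected with multiplexed cis-element reporter units reflecting endogenous transcription factor activity; reporter mRNA measured after 24 h dosing by RT-PCR, 6-FAM labeling, HpaI digestion and capillary electrophoresis. Bidirectional fitting versus DMSO baseline.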

[18] = ATG_GLI_CIS: Attagene CIS-FACTORIAL HepG2 Assay for human Zinc Finger Protein GLI1 (AID 2282945); conditions: HepG2, Attagene cis-factorial reporter mRNA, GLI element; actives raise or lower the signal
How it was run: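 Transiently transfected HepG2 cells report endogenous transcription factor activity via cis-element-driven reporter units. After 24 h compound exposure, reporter mRNA was measured by RT-PCR with capillary electrophoresis; bidirectional fitting against DMSO baseline.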

[19] = ATG_EGR_CIS: Attagene CIS-FACTORIAL HepG2 Assay for human Early Growth Response 1 (EGR1) (AID 2282938); conditions: HepG2 Attagene CIS-FACTORIAL EGR reporter mRNA; actives raise or lower the signal
How it was run: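 Transient transfection of human HepG2 with multiple cis-regulated reporter units, chemical exposure 24 h, total RNA isolated. Reverse transcription, PCR, fluorescent labelling and capillary electrophoresis quantify reporter transcripts; activity fitted bidirectionally against DMSO.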

Measured: AC50

Transcription factor E2F1 (Homo sapiens), sequence (Q01094 whole entry, looked up): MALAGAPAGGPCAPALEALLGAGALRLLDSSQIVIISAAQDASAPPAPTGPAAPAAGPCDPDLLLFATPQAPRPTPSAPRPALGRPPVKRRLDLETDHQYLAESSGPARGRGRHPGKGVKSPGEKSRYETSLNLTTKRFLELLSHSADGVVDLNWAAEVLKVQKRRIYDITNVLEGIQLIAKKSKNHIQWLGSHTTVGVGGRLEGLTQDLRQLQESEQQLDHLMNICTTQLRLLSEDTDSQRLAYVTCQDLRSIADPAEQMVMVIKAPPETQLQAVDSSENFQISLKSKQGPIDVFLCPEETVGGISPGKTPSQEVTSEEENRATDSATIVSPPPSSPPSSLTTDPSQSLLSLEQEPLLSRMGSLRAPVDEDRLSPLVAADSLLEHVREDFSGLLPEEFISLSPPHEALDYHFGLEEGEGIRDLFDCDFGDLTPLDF
CCAAT/enhancer-binding protein beta (Homo sapiens), sequence (P17676 whole entry, looked up): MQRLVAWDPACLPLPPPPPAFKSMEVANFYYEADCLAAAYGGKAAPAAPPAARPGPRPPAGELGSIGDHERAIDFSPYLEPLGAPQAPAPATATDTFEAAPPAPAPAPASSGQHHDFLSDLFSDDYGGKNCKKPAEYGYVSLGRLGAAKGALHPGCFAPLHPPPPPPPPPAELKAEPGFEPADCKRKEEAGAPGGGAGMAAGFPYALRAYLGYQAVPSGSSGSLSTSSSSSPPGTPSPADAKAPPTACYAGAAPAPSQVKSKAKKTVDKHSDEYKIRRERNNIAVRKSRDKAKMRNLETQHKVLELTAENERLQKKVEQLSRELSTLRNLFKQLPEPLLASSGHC
Retinoic acid receptor alpha (Homo sapiens), sequence (P10276 whole entry, looked up): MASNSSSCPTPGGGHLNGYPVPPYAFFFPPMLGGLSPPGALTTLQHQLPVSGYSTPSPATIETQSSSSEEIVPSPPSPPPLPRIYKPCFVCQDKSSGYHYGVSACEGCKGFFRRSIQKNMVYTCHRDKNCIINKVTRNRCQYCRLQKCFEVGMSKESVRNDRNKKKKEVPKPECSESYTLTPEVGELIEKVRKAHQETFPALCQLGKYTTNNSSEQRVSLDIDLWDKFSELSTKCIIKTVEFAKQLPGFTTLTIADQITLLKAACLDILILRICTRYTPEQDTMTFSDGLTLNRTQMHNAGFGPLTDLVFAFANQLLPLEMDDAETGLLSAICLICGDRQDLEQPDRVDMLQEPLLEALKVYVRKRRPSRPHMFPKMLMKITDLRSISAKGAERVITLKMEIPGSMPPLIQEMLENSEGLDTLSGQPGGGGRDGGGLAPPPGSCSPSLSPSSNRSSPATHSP
Aryl hydrocarbon receptor (Homo sapiens), sequence (P35869 whole entry, looked up): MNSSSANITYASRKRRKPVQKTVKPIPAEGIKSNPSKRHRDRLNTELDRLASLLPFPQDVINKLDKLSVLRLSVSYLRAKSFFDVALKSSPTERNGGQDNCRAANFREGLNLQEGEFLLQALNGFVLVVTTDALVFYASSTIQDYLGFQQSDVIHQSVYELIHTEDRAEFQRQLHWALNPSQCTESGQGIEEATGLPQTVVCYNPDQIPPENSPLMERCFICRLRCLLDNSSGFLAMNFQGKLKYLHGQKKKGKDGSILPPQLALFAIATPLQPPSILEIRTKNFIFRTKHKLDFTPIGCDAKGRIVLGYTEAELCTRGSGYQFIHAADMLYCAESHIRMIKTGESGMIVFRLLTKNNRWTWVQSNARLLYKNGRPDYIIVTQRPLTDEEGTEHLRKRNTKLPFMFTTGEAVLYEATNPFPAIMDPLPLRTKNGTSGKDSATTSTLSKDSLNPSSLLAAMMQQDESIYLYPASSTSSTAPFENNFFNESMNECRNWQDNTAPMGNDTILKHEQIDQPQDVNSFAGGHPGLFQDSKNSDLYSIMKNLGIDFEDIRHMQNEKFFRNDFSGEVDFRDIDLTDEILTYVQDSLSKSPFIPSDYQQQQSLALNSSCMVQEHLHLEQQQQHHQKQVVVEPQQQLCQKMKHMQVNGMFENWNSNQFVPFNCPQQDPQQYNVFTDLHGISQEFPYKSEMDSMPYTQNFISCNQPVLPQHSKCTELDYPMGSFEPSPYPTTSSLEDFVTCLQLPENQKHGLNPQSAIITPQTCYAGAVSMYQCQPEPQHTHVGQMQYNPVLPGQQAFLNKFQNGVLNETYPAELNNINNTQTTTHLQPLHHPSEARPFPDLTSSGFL
Hepatocyte nuclear factor 3-beta (Homo sapiens), sequence (Q9Y261 whole entry, looked up): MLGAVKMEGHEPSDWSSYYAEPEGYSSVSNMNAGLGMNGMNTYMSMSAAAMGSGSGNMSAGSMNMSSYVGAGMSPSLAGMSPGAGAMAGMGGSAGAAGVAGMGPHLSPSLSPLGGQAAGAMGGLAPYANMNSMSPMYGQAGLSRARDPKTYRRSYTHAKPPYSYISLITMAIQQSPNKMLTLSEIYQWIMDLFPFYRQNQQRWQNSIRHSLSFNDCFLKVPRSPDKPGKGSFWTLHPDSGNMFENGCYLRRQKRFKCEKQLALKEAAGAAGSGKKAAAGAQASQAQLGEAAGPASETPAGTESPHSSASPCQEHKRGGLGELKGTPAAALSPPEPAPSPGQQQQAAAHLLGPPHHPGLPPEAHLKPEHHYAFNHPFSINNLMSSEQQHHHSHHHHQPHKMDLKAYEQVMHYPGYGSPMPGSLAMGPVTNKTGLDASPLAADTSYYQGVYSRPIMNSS

CC(CN=Cc1ccccc1O)N=Cc1ccccc1O (stereo unspecified)
inactive: [1] | [2] | [4] | [7] | [8] | [9] | [10] | [11] | [12] | [13] | [14] | [15] | [16] | [17] | [18]
active: [3] 100 µM | [5] 68.7 µM | [6] 100 µM

CCC(Cl)C(Cl)C(Cl)CC(Cl)C(Cl)C(C)Cl (stereo unspecified)
inactive: [1] | [2] | [5] | [7] | [9] | [10] | [12] | [19] | [13] | [14] | [16] | [17] | [18]
active: [3] 47.7 µM | [4] 9.99 µM | [6] 55.7 µM | [8] 116 µM | [11] 83.9 µM

CC(C)OCCO
inactive: [1] | [2] | [3] | [4] | [5] | [6] | [7] | [8] | [9] | [10] | [11] | [12] | [13] | [14] | [15] | [16] | [17] | [18]

CC(C)Nc1nc(N)nc(Cl)n1
inactive: [1] | [2] | [3] | [4] | [5] | [6] | [7] | [8] | [9] | [10] | [11] | [12] | [13] | [14] | [16] | [17] | [18]
